11 molecules from PubChem BioAssay (NCI) can be followed below.

Compounds without any hit were thinned out: in the full panel of roughly 83,000, 20% have a hit.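 In brief: 96-well plates, 48 h treatment, single concentration, percent growth endpoint.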 Unmarked numbers belong to inactive results. Calls of active or inactive are those of the source. The calls were made as follows: active = growth percent below 10; inactive = the rest.

Common to all, as to experiment: NCI-60 one-dose screen, 48 h (100 = growth as untreated, 0 = no growth, -100 = all killed)
Holding throughout (conditions): 10 µM unless noted

Test [1] has as its system HCT-15 colon.
For test [2], the system named is HT29 colon.
Test [3] deals with SNB-75 CNS.
Test [4] concerns SNB-19 CNS.
Test [5] concerns U251 CNS.
Test [6] has as its system PC-3 prostate.
Test [7] has as its system SK-MEL-5 melanoma.
For test [8], the system named is UACC-62 melanoma.
Test [9] deals with LOX IMVI melanoma.
In test [10] the test system is SK-MEL-28 melanoma.
Test [11] deals with SK-MEL-2 melanoma.
The subject of test [12] is SN12C renal.
In test [13] the test system is UO-31 renal.
The test system of test [14] is TK-10 renal.
Test [15] deals with ACHN renal.
For test [16], the system named is CAKI-1 renal.
For test [17], the system named is A498 renal.
Test [18] has as its system CCRF-CEM leukemia.
The subject of test [19] is MOLT-4 leukemia.
In test [20] the test system is EKVX NSCLC.

As to `CC/C=C\C[C@H](O)C/C=C1/C(=O)C=C[C@@H]1C/C=C\CCCC(=O)OC(C)C`, the growth was -33.5% (active) in [1]; -49.7% (active) in test [2]; 46% in test [3]; 9.75% (active) in [4]; -89.8% (active) in [5]; -0.368% (active) in test [6]. Moreover, the growth in test [7] is -94.7% (active); in test [8] it was -41.7% (active); in [9] it was -82.3% (active); in [10], -41.3% (active); in [11], -21.3% (active); in test [12], -16.3% (active). Besides, the growth in test [13] was -72.6% (active); in test [14], -3.87% (active); in test [15], -79.1% (active); in test [16] it was 9.27% (active); in test [17], 77.7%; in test [18], -28.8% (active). In test [19], the growth was -24.5% (active).
`O=C(CO[N+](=O)[O-])Nc1ccc(C(=O)/C=C/c2ccc(Cl)cc2)cc1`: the growth is 58.9% in [1]; -23.4% (active) in [2]; 69.7% in test [3]; 87.9% in test [4]; 14.9% in [5]; 27.6% in [6]. For the same molecule, the growth in [7] was 54.5%; in test [8], 49.2%; in [9], -60.9% (active); in [10], 86.8%; in test [11], 81.7%; in test [12] it was 46.8%. In addition, the growth was 32% in test [13]; 45.7% in test [14]; 62.3% in test [15]; 74.9% in test [16]; 103% in test [17]; 20.1% in test [18].
In the case of `O=C(/C=C/c1cc2ccccc2[nH]c1=O)/C=C/c1cc2ccccc2[nH]c1=O`, the growth in [1] is 48.2%; in test [2], -39.2% (active); in test [3], 19.5%; in test [4], 44.5%; in [5], -9.57% (active); in test [6] it was 9.61% (active). The growth was -22.8% (active) in test [7]; 13.5% in test [8]; -65.4% (active) in [9]; 37.9% in test [10]; 54% in test [11]; 47.3% in [20]. Besides, the growth in test [12] was 23.8%; in [13] it was -83.8% (active); in [14] it was -14.8% (active); in [15], -11.2% (active); in [16], 31.9%; in test [17] it was 30.4%. The results for the growth in test [18] and in test [19] were 17.8% and 31.6%, respectively.
Consider `Cn1c(=O)c2c(ncn2CC[N+](C)(C)C)n(C)c1=O`, for which the growth in test [1] was 112%; in test [2] it was 93.8%; in [3], 90.9%; in [4], 101%; in test [5], 101%; in [6], 94.5%. Further, the growth in [7] is 102%; in [8] it was 86.9%; in test [9], 99.6%; in test [10], 106%; in test [11], 99.7%; in test [20], 94.6%. In addition, the growth in [12] is 103%; in test [14], 91.8%; in [15] it was 110%; in test [16], 102%; in [17], 115%; in test [18] it was 109%. The growth in [19] was 104%.
On to `O=C(NCc1cccc(C(F)(F)F)c1)[C@H](CCC(=O)N1CCN(C2CCCCC2)CC1)N1C(=O)[C@@H](N2C(=O)OC[C@@H]2c2ccccc2)[C@H]1/C(Cl)=C/c1ccccc1`, for which the growth in test [1] is 31.8%; in test [2] it was 2.23% (active); in test [3] it was 58.5%; in test [4], 39.4%; in test [5], 28.1%; in test [6], 21.7%. For the same molecule, the growth is -59.5% (active) in [7]; 60.3% in test [8]; 19.9% in [9]; 18.6% in test [10]; 34.8% in [11]; 37.1% in test [12]. The growth in [13] is 27.5%; in test [14], 40.8%; in test [15], 58.4%; in test [16], 62.4%; in test [17], 46.9%; in test [18], 33.9%. Moreover, the growth in [19] was 21.4%.
In the case of `CCCCNC(=O)NS(=O)(=O)c1ccc(N2N=C(c3cc(C)ccc3C)CC2c2cc(OC)c(OC)c(OC)c2)cc1` (stereo not drawn), the growth is 48.6% in test [1]; 72.2% in [2]; 51.1% in test [3]; 68% in test [4]; 51.3% in [5]; 36.9% in test [6]. Besides, the growth is 6.28% (active) in test [7]; 49.5% in test [8]; 9.68% (active) in [9]; 18.6% in test [10]; 54.9% in test [11]; 73.7% in test [12]. Further, the growth in [13] was 32.2%; in test [14] it was 74.5%; in test [15] it was 63.6%; in test [16], 39%; in test [17], 34.6%; in test [18], 55.1%. Also, the growth in test [19] was 30.9%.
For the molecule `CSc1nc(NCCCNc2ccnc3cc(Cl)ccc23)cc(-c2ccccc2)n1`, the growth was 46.2% in test [1]; 9.09% (active) in [2]; 56.9% in test [3]; 91.9% in [4]; 53.3% in test [5]; 59.9% in test [6]. Further, the growth in test [7] was 52.6%; in test [8] it was 91%; in [9], 31.2%; in [10], -52.2% (active); in test [12], 79.5%; in test [13] it was 42.3%. The growth in test [14] was 75.7%; in [15] it was 92.2%; in test [16], 54.1%; in test [17], 40.2%; in test [18], 47%.
With `COC(/C=C/c1ccc([N+](=O)[O-])cc1)OC`, the growth in test [1] was 116%; in test [2], 94.7%; in test [3], 85.9%; in [4], 91.2%; in test [5] it was 74.5%; in test [6], 95.1%. In addition, the growth in test [7] was 98.3%; in test [8], 89.9%; in test [10], 93.5%; in test [11] it was 99%; in test [20], 101%; in test [12], 92.8%. Moreover, the growth in test [14] is 103%; in test [15], 107%; in test [16], 102%; in [17], 111%; in test [18], 39.6%; in [19], 69.4%.
`Cc1cc(OCc2ccc(C(F)(F)F)cc2)c2c(c1)C(=O)C=C(NCCN1CCCC1)C2=O`: the growth in [1] is 31.2%; in [2] it was 9.81% (active); in test [3], 76.4%; in test [4], 79.8%; in test [5], 22.3%; in [6], 66%. Besides, the growth was -35.7% (active) in test [7]; 86.8% in [8]; -52.9% (active) in [9]; -84.1% (active) in test [10]; 79.4% in [12]; 53.8% in [13]. The growth in test [14] is 82.7%; in [15], 72.5%; in test [16], 53.1%; in test [17] it was 67.8%; in test [18], 13%; in [19], 16.4%.
As to `CC/C(=C(\c1ccc(O)cc1)c1ccc(OCCN(C)CCN(C)C(=O)CCCCC(=O)c2c(C)[nH]c(/C=C3\N=C(c4ccc[nH]4)C=C3OC)c2C)cc1)c1ccccc1`, the growth in test [1] was 60%; in [2], 29.3%; in test [3] it was 105%; in test [4], 114%; in test [5] it was 72%; in test [6], 61.2%. Also, the growth in test [7] was 77.8%; in test [8], 95.4%; in test [9], 44.9%; in test [10], 89.7%; in test [12], 82.9%; in [13], 55.8%. The growth in test [14] is 119%; in test [15] it was 92.5%; in test [16], 78.5%; in test [17], 66.5%; in test [18], 45.6%; in [19] it was 56%.
Take `O=S(=O)(NCCCNc1cc(-c2cn(-c3ccccc3)nc2-c2cccc(O)c2)ccn1)c1ccccc1`: the growth in test [1] is 9.91% (active); in [2], 14.8%; in [3], 51%; in [4] it was 77.5%; in [5] it was 41.3%; in test [6], 21.5%. Besides, the growth is 15.4% in [7]; 50.1% in test [8]; 17% in [9]; 74.6% in test [11]; 37.8% in test [20]; 68.7% in [12]. Moreover, the growth was 37.8% in [13]; 62.5% in test [14]; 43.3% in test [16]; 50.6% in test [17]; 38.5% in test [18]; 37.1% in test [19].
